A selection: hits, their analogues and other compounds. The true share with any hit is near 19%.
KB-V1 MDR tox – KB-V1 MDR subline cytotoxicity. KB-V1 MDR cells viability, CellTiter-Glo, 72 h. Potency, µM (top dose mostly 46.1 µM), usual class: cytotoxic. 400,000 tested, 3.4% active; note: nearly all actives have a fitted effect of over 60% in size
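Drug-selected KB-V1 cells, grown in DMEM lacking phenol red with 10% FBS, receive compound titrations; after three days at 37 degrees C, surviving cell ATP is quantified by CellTiter-Glo luminescence and responses normalized and curve-fitted.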
TDP1 cell noCPT – qHTS for Inhibitors of human tyrosyl-DNA phosphodiesterase 1 (TDP1): qHTS in cells in absence of CPT; 420,000 tested, 15% active; AID 686978, 2013; DT40 Tdp1-/- hTDP1 cells, no CPT, ATP luminescence, 48 h; Potency, µM (top dose mostly 46.2 µM), for the others: at the highest dose activity change, negative = growth inhibition, actives largely listed as inhibitors; note: nearly all actives have a fitted effect of over 55% in size
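Luminescent ATP content (CellTiter-Glo) served as the growth readout. Knockout chicken DT40 cells expressing human TDP1 were exposed to compounds without camptothecin for a minimum 48 hr at 37 °C.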
TDP1 cell CPT – DT40-hTDP1 cell growth loss with CPT. chicken DT40 Tdp1-/-;hTDP1 cells + 20 nM CPT, ATP luminescence, 48 h. Potency, µM (doses to about 46.2 µM), for inactives: top-dose activity change, negative = growth inhibition, hits mostly inhibitors. 420,000 tested, 12% active; note: nearly all actives have a fitted effect of over 55% in size
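Chicken DT40 Tdp1-/- cells stably complemented with human TDP1 were seeded at 400 cells/well in medium containing 20 nM camptothecin, exposed to pin-transferred compounds, and grown at 37 °C for at least 48 hr. Viability was read as ATP luminescence.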
HT1080 IDH1KD tx – HT-1080 IDH1 knockdown cell toxicity (counter line); Potency, µM (series often up to 46.1 µM), inactives show top-dose activity, negative = toxicity, most hits filed as cytotoxic; AID 686971; 360,000 tested, 2% active; HT-1080 IDH1 knockdown viability, ATP luminescence, 48 h;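 note: 0% = DMSO wells and -100% = cell-free medium wells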
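Luminescent ATP read-out (CellTiter-Glo, 10 min at room temperature) after 48 h compound exposure at 37 °C gave viability of IDH1-knockdown HT-1080 cells. Activity was normalised to DMSO and cell-free wells, then fitted as concentration-response curves.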
HT1080-NT tox – kills 2HG-producing HT-1080-NT fibrosarcoma cells; AID 686970; HT-1080-NT fibrosarcoma viability, CellTiter-Glo ATP luminescence, 48 h; 360,000 tested, 1.6% active; Potency, µM (top dose mostly 46.1 µM), for inactives: top-dose activity, negative = less viability, actives largely listed as cytotoxic;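 note: NT is the 2HG producing partner of a matched IDH1 knockdown line; 0% = DMSO-treated cells and -100% = media-only wells without cells; nearly all actives have a fitted effect of over 55% in size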
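A 48-hour cytotoxicity screen used HT-1080-NT cells plated 2 hours before compound delivery. ATP-based CellTiter-Glo luminescence measured viability, normalized to DMSO and no-cell controls.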
KB-3-1 tox – kills parental KB-3-1 adenocarcinoma cells; KB-3-1 viability, CellTiter-Glo ATP luminescence, 72 h; Potency, µM (titrated, usually from 46.1 µM), most hits filed as cytotoxic; 400,000 tested, 1.4% active; AID 1347075; note: nearly all actives have a fitted effect of over 60% in size
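KB-3-1 cells, DMEM (no phenol red) + 10% FBS; compound by pin transfer, 72 h, 37 °C. Readout: CellTiter-Glo luminescence after 10 min. Data normalized, curve-fitted.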
* hit, by the source's call; [ ] = dose if it differs, or a comment. Calls come from the whole dose curve; as a rule, active = well fitted curve in the direction sought with a large enough effect; inconclusive = small, poorly fitted or top-dose-only effect, or another doubt; inactive = no such curve, though single readings can be large; an effect the other way counts as inactive or inconclusive. Unless noted, % is set by controls: 0 for no effect and ±100 for the full control effect; potency is the fitted concentration of half-maximal effect.

What do the screens show for `COc1ccc([C@H]2CN(c3ccc(OC)cc3)C(=O)[C@@H]2CC(=O)Nc2ccccc2)cc1`?
KB-V1 MDR tox: inconclusive; TDP1 cell noCPT: 13µM*; TDP1 cell CPT: -17%; HT1080 IDH1KD tx: -19%; HT1080-NT tox: -15%; KB-3-1 tox: inactive

Results for COc1ccc(-c2nnc3c4ccccc4c(C)nn23)cc1 ?
KB-V1 MDR tox: 3.7µM*; TDP1 cell noCPT: 18µM*; TDP1 cell CPT: inconclusive; HT1080 IDH1KD tx: inconclusive; HT1080-NT tox: inconclusive; KB-3-1 tox: inactive

Results for Cc1nn(-c2ccccc2)c(-n2cccc2)c1C(=O)NCCCN1CCN(c2ccccc2F)CC1 ?
KB-V1 MDR tox: inactive; TDP1 cell noCPT: 18µM*; TDP1 cell CPT: 16µM*; KB-3-1 tox: inactive

How did O=C(CSCc1ccc(F)cc1)Nc1ccc(F)cc1 do in these assays?
KB-V1 MDR tox: inactive; TDP1 cell noCPT: -11%; TDP1 cell CPT: -6%; HT1080 IDH1KD tx: 11%; HT1080-NT tox: 16%; KB-3-1 tox: inactive

What do the screens show for `COc1ccc(NC(=O)Nc2nnc(N(CC(C)C)CC(C)C)s2)c(OC)c1`?
KB-V1 MDR tox: inconclusive; TDP1 cell noCPT: 18µM*; TDP1 cell CPT: inconclusive; KB-3-1 tox: inconclusive

Results for CCCCn1c2nc3ccccc3nc2c2c(=O)n(C(C)CC)cnc21 (stereo not given) ?
KB-V1 MDR tox: inactive; TDP1 cell noCPT: 23µM*; TDP1 cell CPT: 10µM*; HT1080 IDH1KD tx: -2%; HT1080-NT tox: -2%[9.24 µM]; KB-3-1 tox: inactive

Results for CC(C)Cn1cnc2c(SCCc3ccccc3)nc(N)nc21 ?
KB-V1 MDR tox: inactive; TDP1 cell noCPT: inconclusive; TDP1 cell CPT: inconclusive; HT1080 IDH1KD tx: -3%; HT1080-NT tox: -16%; KB-3-1 tox: inactive

How did CCOC(=O)[C@]12CCC=C1N(Cc1ccc3c(c1)OCO3)C(=O)[C@H](CC(=O)NCc1ccccc1)C2 do in these assays?
KB-V1 MDR tox: inactive; TDP1 cell noCPT: inconclusive; TDP1 cell CPT: inconclusive; HT1080 IDH1KD tx: 23µM*; HT1080-NT tox: -13%; KB-3-1 tox: inactive

Results for CN(C)c1ccc(/C=N\Nc2ccccn2)cc1 ?
KB-V1 MDR tox: inactive; TDP1 cell noCPT: 23µM*; TDP1 cell CPT: 21µM*; HT1080 IDH1KD tx: -17%; HT1080-NT tox: -12%; KB-3-1 tox: inactive

How did COc1ccccc1CNc1nc(NCCNC(C)=O)c2sccc2n1 do in these assays?
KB-V1 MDR tox: inactive; TDP1 cell noCPT: inconclusive; TDP1 cell CPT: inconclusive; HT1080 IDH1KD tx: 17%; HT1080-NT tox: 16%; KB-3-1 tox: inactive

What do the screens show for `C[C@]12CC[C@H](O)CC1=CCC1C2CC[C@@]2(C)C1CC[C@@H]2NCc1ccccc1` (stereo not given in full)?
KB-V1 MDR tox: inconclusive; TDP1 cell noCPT: 21µM*; TDP1 cell CPT: 21µM*; HT1080 IDH1KD tx: -10%; HT1080-NT tox: -2%; KB-3-1 tox: inactive

Results for N#Cc1cccc(-c2nc(NCc3cccs3)c3ccccc3n2)c1 ?
TDP1 cell noCPT: -1%; TDP1 cell CPT: 2%

What do the screens show for `CN(C)c1ccc(NC(=O)CC(NCc2ccccn2)C(=O)O)cc1` (stereo not given)?
KB-V1 MDR tox: inactive; TDP1 cell noCPT: -1%; TDP1 cell CPT: -4%; HT1080 IDH1KD tx: 0%; HT1080-NT tox: -2%; KB-3-1 tox: inactive

Results for Cc1ccc(C(=O)/C=C/c2c[nH]c3ccccc23)cc1 ?
KB-V1 MDR tox: inactive; TDP1 cell noCPT: -18%; TDP1 cell CPT: -9%; HT1080 IDH1KD tx: inconclusive; HT1080-NT tox: inconclusive; KB-3-1 tox: inactive

Results for COc1ccc(C(=O)c2cnc3cc4c(cc3c2C)OCO4)cc1 ?
KB-V1 MDR tox: inconclusive; TDP1 cell noCPT: inconclusive; TDP1 cell CPT: inconclusive; HT1080 IDH1KD tx: -10%; HT1080-NT tox: -6%; KB-3-1 tox: inactive

What do the screens show for `O=C(/C=C/c1ccccn1)c1cc(Cl)cc(Cl)c1O`?
KB-V1 MDR tox: inconclusive; TDP1 cell noCPT: inconclusive; TDP1 cell CPT: inconclusive; HT1080 IDH1KD tx: inconclusive; HT1080-NT tox: 16µM*; KB-3-1 tox: inconclusive

How did Cc1ccc(CCNC(=O)c2ccc3c(c2)N(Cc2ccccc2F)C(=O)c2ccccc2S3=O)cc1 (stereo not given) do in these assays?
KB-V1 MDR tox: inactive; TDP1 cell noCPT: inconclusive; TDP1 cell CPT: inconclusive; KB-3-1 tox: inactive

How did CC1=C(C(=O)N2CCOCC2)C(c2ccc(O)cc2)NC(=S)N1 (stereo not given) do in these assays?
KB-V1 MDR tox: inactive; TDP1 cell noCPT: 1%; TDP1 cell CPT: 9%; HT1080 IDH1KD tx: 10%; HT1080-NT tox: 15%; KB-3-1 tox: inactive

How did O=S(=O)(NCCCN1CCOCC1)c1ccc(Cl)s1 do in these assays?
KB-V1 MDR tox: inactive; TDP1 cell noCPT: 23µM*; TDP1 cell CPT: inconclusive; HT1080 IDH1KD tx: 0%; HT1080-NT tox: 11%; KB-3-1 tox: inconclusive

Results for COc1ccc(C2NCCc3c2[nH]c2ccccc32)cc1CSc1nc2ccccc2s1 (stereo not given) ?
KB-V1 MDR tox: 23µM*; TDP1 cell noCPT: inconclusive; TDP1 cell CPT: inconclusive; HT1080 IDH1KD tx: 23µM*; HT1080-NT tox: 23µM*; KB-3-1 tox: inconclusive

Results for O=S(=O)(c1ccc(Br)cc1F)N1CCCCC1CCO (stereo not given) ?
KB-V1 MDR tox: inactive; TDP1 cell noCPT: -7%; TDP1 cell CPT: 7%; HT1080 IDH1KD tx: 6%; HT1080-NT tox: 13%; KB-3-1 tox: inactive

How did CCOC(=O)c1c(C)oc2nc(C)nc(NCC3CCN(Cc4cccc(Cl)c4)CC3)c12 do in these assays?
KB-V1 MDR tox: inactive; TDP1 cell noCPT: -19%; TDP1 cell CPT: -21%; KB-3-1 tox: inactive

How did CCOc1ccc(CNC(=O)Cn2c(=O)c3cccn3c3cccnc32)cc1 do in these assays?
TDP1 cell noCPT: -26%; TDP1 cell CPT: -12%

Compound activity deposited in PubChem BioAssay by National Center for Advancing Translational Sciences (NCATS).
